Nrf2 block: inhibitors of Nrf2 signaling | A549 ARE-Fluc reporter, luciferase luminescence, 18-24 h | Potency, µM (doses to about 46 µM), without a hit: at the highest dose activity change, negative = inhibition, most hits filed as inhibitors | 360,000 compounds, 2.1% hits; also: % is scaled to controls: 0 for no effect and ±100 for the full control effect; nearly all actives have a fitted effect of over 60% in size
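Nrf2 function is reported as luminescence of an ARE-controlled luciferase in A549 cells. Compounds were tested at several concentrations, and a CellTiter-Fluor read on the same wells flagged cytotoxicity.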
Nrf2 ARE act: activates Nrf2 signaling. AREc32 ARE-luciferase reporter (MCF7-derived line), luminescence, 24 h. Potency, µM (highest dose often 46.1 µM), inactives show top-dose activation, most hits filed as activators. 410,000 compounds, 0.31% hits; also: % of control where 0% means no effect; nearly all actives have a fitted effect of over 65% in size
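ARE-driven firefly luciferase activity in AREc32 cells measured after a 24 hr compound exposure at 37 deg C, using Steady-Glo reagent and a 30 min room-temperature hold.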
S2 tox: cell viability loss in ATXN counter-screen; AID 651635; S2 cells (HEK-293 line with an ATXN2-luciferase reporter) viability, CellTiter-Fluor protease fluorescence, 24 h; 400,000 compounds, 0.49% hits; Potency, µM (doses to about 56.7 µM), hits mostly cytotoxic; also: nearly all actives have a fitted effect of over 40% in size
A549 tox: counter-screen for Nrf2 inhibitors: cytotoxicity in A549 cells; A549 ARE-Fluc cells, CellTiter-Fluor viability, 18-24 h; Potency, µM (top dose mostly 46 µM), inactives show top-dose activity change, negative = cytotoxicity, hits mostly inhibitors; 390,000 compounds, 0.16% hits; also: % is scaled to controls: 0 for no effect and ±100 for the full control effect
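A549 ARE_Fluc cells in 5% FBS OPTI-MEM were exposed to compounds in concentration-response for 18-24 h at 37 deg C. Viability was read by CellTiter-Fluor fluorescence (Ex 405/Em 525) after 30 min, before the luciferase read.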
ATXN2 expr inh: inhibitors of ATXN2 expression; HEK-293 ATXN2-luciferase reporter, luminescence, 24 h; Potency, µM (highest dose often 57 µM), without a hit: at the top dose activity change, negative = inhibition, usual class: inhibitors; 360,000 compounds, 0.72% hits; AID 1745845; also: % is scaled to controls: 0 for no effect and ±100 for the full control effect; nearly all actives have a fitted effect of over 55% in size
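ATXN2-luciferase reporter cells (luciferase flanked by upstream and downstream ATXN2 gene portions) were treated 24 h at 37 °C with compounds at up to 57 uM. SteadyGlo luminescence gave expression; GF-AFC fluorescence gave viability.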
Numbers without * were called inactive; i = inactive; ? = inconclusive; . = no result shown; [ ] = remark or other dose. Rows were chosen to be rich in hits. Some 2.9% of all compounds tested hit in one or more screens of this group. Calls follow the shape of the dose curve; as a rule, active = well fitted curve in the direction sought with a large enough effect; inconclusive = small, poorly fitted or top-dose-only effect, or another doubt; inactive = no such curve, though single readings can be large; an effect the other way counts as inactive or inconclusive. Potency is read from the fitted curve at half-maximal effect.

SMILES	Nrf2 block	Nrf2 ARE act	S2 tox	A549 tox	ATXN2 expr inh
O=C1C(=Cc2ccco2)CCC1=Cc1ccco1	-6.1%	18.5%	i	?	2.0%
COc1ccc(/C=N/NC(=O)CSCC(=O)Nc2ccccc2)cc1	8.1%	3.1%	i	-0.2%	6.4%
O=C(C#Cc1ccccc1)Nc1ccc(F)cc1	-26.4%	?	i	-5.1%	14.7%
CCN(CC)CCC(c1cc(OC)c(OC)c(OC)c1)c1c(OC)cc(OC)c2c(C)cc(=O)oc12 (stereo not drawn)	-0.1%	10.4%	?	?	7.6%
COc1ccc(CN(CC(=O)NCc2ccccc2)C(=O)CCC(=O)Nc2cc(C)ccn2)cc1	0.9%	-0.6%	i	0.3%	-4.5%
O=c1oc2c(F)cc(F)cc2cc1S(=O)(=O)c1ccc(F)cc1	-9.6%	10µM*	.	?	.
COc1ccc(C[C@H]2CN3C(=NC[C@H]3Cc3ccccc3)N2CCNC(=O)CCC2CCCCC2)cc1	14.8%	-5.8%	35.5µM*	-1.3%	35.5µM*
Cc1csc(NC(=O)c2cn3ccccc3n2)n1	?	-2.5%	i	-8.8%	3.98µM*
Cc1ccc(-c2nc(NC(=O)c3nn(C)cc3[N+](=O)[O-])sc2C)cc1	18.4µM*	-5.2%	?	?	?
CCC(=O)OCC(=O)C1(OC(=O)CC)[C@H](C)C[C@H]2[C@H]3[C@H]([C@@H](O)C[C@@]21C)[C@@]1(C)C=CC(=O)C=C1C[C@H]3Cl (stereo partly drawn)	0.0517µM*	0.1%	i	-7.6%	-13.9%
Cn1cc(CN2CCC(n3nccc3NC(=O)c3ccccc3Cl)CC2)c2ccccc21	-3.2%	2.5%	?	2.5%	?
CCC(C(=O)O)C1CCC(C)C(C(C)C(O)C(C)C(=O)C(CC)C2OC3(C=CC(O)[C@@]4(CC[C@](C)(C5CC[C@@](O)(CC)C(C)O5)O4)O3)C(C)CC2C)O1 (stereo partly drawn)	.	.	.	.	7.69µM*
CCOC(=O)c1ccc(N2C(=O)c3n[nH]c(-c4ccco4)c3C2c2ccc(O)c(OCC)c2)cc1 (stereo not drawn)	?	-3.3%	?	13.3%	?
CN1c2cc(Cl)ccc2-c2nc(SCC(=O)Nc3ccc(F)cc3F)ncc2S1(=O)=O	16.4µM*	-1.0%	i	-17.5%	-20.2%
O=C(COc1ccc(Cl)cc1)NNC(=O)c1ccccn1	?	0.2%	?	-8.9%	?
COc1ccc(C(=O)Nc2nc(-c3ccccn3)cs2)cc1S(=O)(=O)N1CCOCC1	16.4µM*	-0.3%	i	-3.1%	.
Cc1ccn2c(-c3csc(NCc4ccccc4)n3)c(C)nc2c1	25.9µM*	5.6%	?	?	?
CCOC(=O)/C(=N/Nc1ccc(OC)cc1)N1CCCc2ccccc21	-11.7%	2.9%	i	-9.3%	4.4%
CCC(=O)N1CCc2cc(S(=O)(=O)CCC(=O)N3CCN(c4ccc(Cl)cc4)CC3)ccc21	16.4µM*	0.7%	?	1.0%	?
CC(=O)Nc1ccc(C(=O)OCC(=O)c2ccc(C)c([N+](=O)[O-])c2)cc1	-17.1%	-0.3%	i	2.0%	-5.2%
CN(CCC#N)C(=O)COC(=O)c1ccc(Cl)c(S(N)(=O)=O)c1	-10.1%	-0.4%	i	-10.1%	2.3%
COc1ccc(N(C(=O)c2snc(C(N)=O)c2N)C(C(=O)NC2CCCC2)c2cc(OC)ccc2OC)c(OC)c1 (stereo not drawn)	?	0.3%	i	1.2%	-16.4%
CN(c1cccc(Cl)c1)S(=O)(=O)c1cccc(C(=O)Nc2nc3ccccc3[nH]2)c1	?	0.0%	?	-27.3%	?
O=C(O)c1ccc(NC2=C(Cl)C(=O)c3ccccc3C2=O)cc1	0.7%	10.1%	10µM*	-11.0%	4.47µM*
O=C(Nc1nc2ccccc2[nH]1)c1cccc(Cl)c1	?	5.01µM*	?	9.8%	.
SMILES	Nrf2 block	Nrf2 ARE act	S2 tox	A549 tox	ATXN2 expr inh
CN(C)CCCNC(=O)c1ccc(Cl)c(S(=O)(=O)N2CCCCCC2)c1	10.4%	0.0%	i	3.4%	-2.7%
COc1ccc(Nc2nc(NCCO)nc(N3CCCC3)n2)cc1	-16.3%	0.4%	i	-1.9%	5.1%
CCCNC(=O)C(=O)N/N=C/c1ccc(OCc2ccccc2)cc1	7.8%	-0.2%	i	8.7%	13.0%
N#C/C(=C\c1ccco1)Sc1nc2ccccc2s1	23.2%	11.2µM*	i	-3.0%	83.8%
CCC(C)NC(=O)[C@H](CSCc1ccccc1)N1Cc2ccccc2C1=O (stereo partly drawn)	9.5%	0.2%	i	-8.8%	-0.1%
CN(CC1COc2ccccc2O1)C(=O)CSc1ncccn1 (stereo not drawn)	?	0.5%	i	?	17.1%
Cc1ccc(S(=O)(=O)N2C(=O)c3cccc4cccc2c34)cc1	14.6µM*	-0.1%	i	?	?
CC1(C)CC(=O)C=C(C(=O)N2CCCC(C(=O)c3cccc(C(F)(F)F)c3)C2)O1 (stereo not drawn)	9.2µM*	1.4%	i	?	-5.0%
